Among the data in PubChem BioAssay are composite z-score values, retold here.

Values joined by “and” are separate entries in the source; they are usually repeats but may differ in a detail not shown here. Equal entries are not always repeated. Active and inactive are the calls of the source.

This assay has as its system XIP peptide (Xip251-270) binding. As to the kind of experiment: small-molecule binders of XIP peptide, primary screen, biochemical, small-molecule microarray, fluorescence 635/667 nm, 0.1 µg/mL protein (AID 1182). Particulars: fluorescent protein binding, 635 nm, higher = more signal, called active from +8 up or from −8 down.
Consider `C=CCN(C(=O)C(c1cccs1)N(CCOCCO)C(=O)/C=C\C(=O)O)c1ccc(OC)cc1` (stereo not given), for which the composite z-score was -0.0498 (inactive) and -0.363 (inactive). For `C=CCN1C(=O)[C@]2(O[C@H](CCn3cc(CCO)nn3)[C@@H]([Si](C)(C)c3ccc(OC)cc3)[C@@H]2C)c2cc(N3C(=O)c4cccc5cccc3c45)ccc21`, the composite z-score is 0.0184 (inactive) and 0.416 (inactive). In the case of `C=CCN(Cc1ccccc1)C(=O)C(c1cccs1)N(C(=O)/C=C\C(=O)O)c1ccc(CCO)cc1` (stereo not given), the composite z-score was -0.37 (inactive) and 0.164 (inactive). The result for `C=CCN(C(=O)C1N(CCOCCO)C(=O)C2C(C(=O)O)C3C=CC21O3)C(C)(C)C` (stereo not given) reads -0.348 (inactive) and -0.346 (inactive); that for `C=CC[C@H](O)c1ccc(OCCO)cc1`, 0.179 (inactive) and 0.125 (inactive). The result for `C=CCN(CCCC)C(=O)C(c1cccs1)N(CCOCCO)C(=O)/C=C\C(=O)O` (stereo not given) reads 0.455 (inactive) and 0.476 (inactive); that for `C=CCN(CCCC)C(=O)C(c1cccs1)N(C(=O)/C=C\C(=O)O)c1ccc(CCO)cc1` (stereo not given), 1.82 (inactive) and -0.761 (inactive). For `C=CCN(Cc1ccccc1)C(=O)C1N(CCCCCCO)C(=O)C2C(C(=O)O)C3C=CC21O3` (stereo not given) the value was -0.0934 (inactive) and -0.383 (inactive); for `C[N+](C)(C)CCCCCCNC(=O)[C@@H]1C[C@@H]2C(=O)N[C@@H](CCCC[N+](C)(C)C)C(=O)N2[C@@H]1c1ccc(O)cc1`, 0.134 (inactive) and 0.316 (inactive).

With `C=CCN(Cc1ccccc1)C(=O)C(c1cccs1)N(C(=O)/C=C\C(=O)O)c1c(Cl)cccc1CO` (stereo not given), the composite z-score was -0.422 (inactive) and -0.522 (inactive). The result for `CC(C)OC(=O)C=C1C[C@@H](c2ccccc2)O[C@@H](c2ccccc2)O1` reads -0.0817 (inactive) and 0.574 (inactive); that for `CCOC(=O)c1ccc(NC(=O)O[C@H]2[C@H](OC(=O)Nc3ccccc3)[C@@H](OC(=O)Nc3ccccc3)[C@@H](OC)O[C@@H]2CO)cc1`, 1.73 (inactive) and 0.466 (inactive). As to `CC(C)OC(=O)C=C1C[C@@H](c2cccc(C(F)(F)F)c2)O[C@@H](c2cccc(C(F)(F)F)c2)O1`, the composite z-score is 0.081 (inactive) and 0.769 (inactive). With `C=CCN(Cc1ccccc1)C(=O)C1N(c2ccc(CCO)cc2)C(=O)C2C(C(=O)O)C3C=CC21O3` (stereo not given), the composite z-score was 0.224 (inactive) and -0.96 (inactive). Regarding `C[N+](C)(C)CCCCNC(=O)[C@H]1C[C@H]2C(=O)N[C@@H](CCCC[N+](C)(C)C)C(=O)N2[C@H]1c1cccc(OCCO)c1`, the composite z-score is 1.64 (inactive) and 0.768 (inactive). For `C=C[C@H](OC)[C@@H](O)c1ccc(O)c(F)c1` the value was 0.406 (inactive) and -0.397 (inactive); for `C=C[C@@H](OC)[C@H](O)c1ccc(O)c(F)c1`, -0.25 (inactive) and -2.1 (inactive); for `C=C[C@H](C)[C@@H](O)c1ccc(OCCO)cc1`, -0.301 (inactive) and -0.375 (inactive).

On to `C=CCN(CCCCC)C(=O)C(c1cccs1)N(CCOCCO)C(=O)/C=C\C(=O)O` (stereo not given), for which the composite z-score was -0.44 (inactive) and -0.841 (inactive). Turning to `C=CCN(C(=O)C(c1cccs1)N(CCOCCO)C(=O)/C=C\C(=O)O)C(C)(C)C` (stereo not given), the composite z-score is -0.344 (inactive) and 0.0156 (inactive).

Turning to `C=CCN(CCCCC)C(=O)C1N(CCCCCCO)C(=O)C2C(C(=O)O)C3C=CC21O3` (stereo not given), the composite z-score is 0.0579 (inactive) and 0.042 (inactive). For `C=CCN(CCCC)C(=O)C1N(c2ccc(CCO)cc2)C(=O)C2C(C(=O)O)C3C=CC21O3` (stereo not given), the composite z-score was -1.72 (inactive) and -1.1 (inactive).

With `C=CCN(CCCCC)C(=O)C(c1cccs1)N(C(=O)/C=C\C(=O)O)c1c(Cl)cccc1CO` (stereo not given), the composite z-score was -0.527 (inactive) and 0.809 (inactive). As for `C=CC[C@@H](O)c1ccc(O)c(F)c1`, the composite z-score is -0.316 (inactive) and -0.555 (inactive). For the molecule `C=C[C@@H](C)[C@H](O)c1ccc(O)c2ccccc12`, the composite z-score is -0.299 (inactive) and 0.342 (inactive).

With `CC(C)[Si]1(C(C)C)OCc2cc(CCCc3cc4c(c(CCc5ccccc5)n3)[Si](C(C)C)(C(C)C)OC4)nc(CCc3ccccc3)c21`, the composite z-score was -0.189 (inactive) and -0.0317 (inactive). Regarding `C[N+](C)(C)CCCCNC(=O)[C@H]1C[C@H]2C(=O)N[C@@H](CCCC[N+](C)(C)C)C(=O)N2[C@H]1c1ccc(O)cc1`, the composite z-score was 1.52 (inactive) and 1.25 (inactive). Regarding `C=CCN(C(=O)C(c1cccs1)N(C(=O)/C=C\C(=O)O)c1ccc(CCO)cc1)c1ccc(OC)cc1` (stereo not given), the composite z-score is -0.104 (inactive) and -0.169 (inactive). Regarding `C[N+](C)(C)CCCCCCNC(=O)[C@H]1C[C@H]2C(=O)N[C@@H](CCCC[N+](C)(C)C)C(=O)N2[C@H]1c1cccc(OCCO)c1`, the composite z-score is 0.421 (inactive) and 1.17 (inactive). Regarding `CCOC(=O)[C@@H]1CC2O[C@]23C[C@@H]1C(=O)N1CCC[C@@H]1[C@H]3O[Si](C)(C)C(C)(C)C` (stereo not given in full), the composite z-score is -0.86 (inactive) and -0.342 (inactive). As for `C[N+](C)(C)CCCCCCNC(=O)[C@H]1C[C@H]2C(=O)N[C@@H](CCCC[N+](C)(C)C)C(=O)N2[C@H]1c1ccc(O)cc1`, the composite z-score was 0.0514 (inactive) and -0.283 (inactive). The result for `C=CCN(CCCCC)C(=O)C1N(c2ccc(CCO)cc2)C(=O)C2C(C(=O)O)C3C=CC21O3` (stereo not given) reads -0.53 (inactive) and -0.482 (inactive); that for `C=C[C@@H](C)[C@@H](O)c1ccc(O)c2ccccc12`, 0.238 (inactive) and 0.467 (inactive); that for `C=CCN(CCCCC)C(=O)C(c1cccs1)N(C(=O)/C=C\C(=O)O)c1ccc(CCO)cc1` (stereo not given), -0.141 (inactive) and 0.737 (inactive).

As to `C#CCN1C(/C=C/c2ccccc2)C(=O)OC[C@H]1c1ccccc1` (stereo not given in full), the composite z-score is -0.538 (inactive) and 0.237 (inactive). With `C[N+](C)(C)CCCCNC(=O)[C@@H]1C[C@@H]2C(=O)N[C@@H](CCCC[N+](C)(C)C)C(=O)N2[C@@H]1c1cccc(OCCO)c1`, the composite z-score was 0.785 (inactive) and 1.87 (inactive). Turning to `C=CCN(CCCCC)C(=O)C1N(c2c(Cl)cccc2CO)C(=O)C2C(C(=O)O)C3C=CC21O3` (stereo not given), the composite z-score is -0.421 (inactive) and -0.228 (inactive). The result for `C=CCN(CCCC)C(=O)C(c1cccs1)N(C(=O)/C=C\C(=O)O)c1c(Cl)cccc1CO` (stereo not given) reads -1.2 (inactive) and -0.551 (inactive). As for `CC(C)[Si]1(C(C)C)OCc2cc(C3CC3)nc(CCc3ccccc3)c21`, the composite z-score is 1.11 (inactive) and 0.0908 (inactive). For `C[C@@]1([C@@H](NC(=O)Cc2ccccc2)c2ccc(-c3ccccc3)cc2)C[C@H]1C1CCCCC1`, the composite z-score was 0.142 (inactive) and -0.175 (inactive) and -0.0036 (inactive).
